# Laboratory results from PubChem BioAssay (EPA / NIEHS).
# The source made the active and inactive calls. How the source made its calls: active means hit-call score of the fitted dose curve at least 0.9, where 1 is the maximum; inactive means score below 0.9.
# Key:
# Settings in all cases: mRNA level, 48 h; actives raise or lower the signal
# [1] = read-out: Cytochrome P450 7A1 (Homo sapiens) (UniProt P22680); assay: LTEA_HepaRG_CYP7A1: Life Technologies and Expression Analysis (LTEA) Assay for Cytochrome P450 7A1 (CYP7A1) using HepaRG (AID 2283496)
# Outline: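 HepaRG cells plated 48 h, then switched to serum-free induction medium and exposed in duplicate for 48 h to 8-point half-log series from 100 uM in 0.5% DMSO. CYP7A1 mRNA by qRT-PCR (TaqMan), normalized to ACTB/GAPDH/POLR2A; bidirectional fit versus DMSO.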
# [2] = read-out: Glutathione S-Transferase (GSTA2), GSTA2 (gene 2939); assay: LTEA_HepaRG_GSTA2: Life Technologies and Expression Analysis (LTEA) Assay for Glutathione S-Transferase (GSTA2) using HepaRG (AID 2283497)
# Outline: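 HepaRG, 48 h dosing, 8-pt half-log CRC from 100 uM, 0.5% DMSO vehicle, n=2; RNA → Fluidigm TaqMan qRT-PCR; GSTA2 vs ACTB/GAPDH/POLR2A; gain/loss fit vs DMSO.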
# [3] = read-out: Glutamate-cysteine ligase catalytic (GCLC), GCLC (gene 2729); assay: LTEA_HepaRG_GCLC: Life Technologies and Expression Analysis (LTEA) Assay for Glutamate-cysteine ligase catalytic (GCLC) using HepaRG (AID 2283498)
# Outline: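 Read-out is GCLC transcript level by Fluidigm-based TaqMan qRT-PCR, normalized to three housekeeping genes and fitted in both directions relative to 0.5% DMSO. Human HepaRG cells received chemicals for 48 h, up to 100 uM.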
# [4] = read-out: growth arrest and DNA damage 45 (GADD45G), GADD45G (gene 10912); assay: LTEA_HepaRG_GADD45G: Life Technologies and Expression Analysis (LTEA) Assay for growth arrest and DNA damage 45 (GADD45G) using HepaRG (AID 2283499)
# Outline: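 Human hepatic HepaRG line treated 48 h with chemicals (eight concentrations, half-log steps from 100 uM); transcript induction or repression of GADD45G scored by qRT-PCR versus DMSO vehicle.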
# [5] = read-out: Glutamate-cysteine ligase regulatory (GCLM), GCLM (gene 2730); assay: LTEA_HepaRG_GCLM: Life Technologies and Expression Analysis (LTEA) Assay for Glutamate-cysteine ligase regulatory (GCLM) using HepaRG (AID 2283500)
# Outline: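 Cells were plated, cultured 48 h, switched to serum-free induction medium, then dosed in duplicate for 48 h at eight half-log concentrations up to 100 uM. RNA was then profiled by qRT-PCR; gain or loss versus DMSO was fitted.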
# [6] = read-out: Glutathione S-transferase M3 (GSTM3), GSTM3 (gene 2947); assay: LTEA_HepaRG_GSTM3: Life Technologies and Expression Analysis (LTEA) Assay for Glutathione S-transferase M3 (GSTM3) using HepaRG (AID 2283501)
# Outline: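 Changes in GSTM3 expression, an oxidative-stress marker, were scored by bidirectional curve fitting against 0.5% DMSO vehicle. Human HepaRG cultures received chemicals for 48 h in duplicate, highest concentration 100 uM with half-log dilutions.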
# [7] = read-out: Heat shock 70 kDa protein 1 (HSPA1A), gene 3303; assay: LTEA_HepaRG_HSPA1A: Life Technologies and Expression Analysis (LTEA) Assay for Heat shock 70 kDa protein 1 (HSPA1A) using HepaRG (AID 2283502)
# Outline: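 Readout is HSPA1A transcript level by microfluidic qRT-PCR, normalized to three housekeeping genes and analysed for gain or loss of signal relative to 0.5% DMSO. Human HepaRG cultures received test chemicals for 48 h at up to 100 uM.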
# [8] = read-out: Hypoxia-inducible factor 1-alpha (Homo sapiens) (UniProt Q16665); assay: LTEA_HepaRG_HIF1A: Life Technologies and Expression Analysis (LTEA) Assay for Hypoxia-inducible factor 1 (HIF1A) Trancription factor using HepaRG (AID 2283503)
# Outline: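 Differentiated HepaRG cells in serum-free induction medium exposed 48 h, in duplicate, to 8-point half-log series from 100 uM in 0.5% DMSO. HIF1A mRNA measured by TaqMan qRT-PCR, normalized to ACTB/GAPDH/POLR2A, fitted bidirectionally versus DMSO.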
# [9] = read-out: 3-Hydroxy-3-Methylglutaryl-CoA Synthase 2 (HMGCS2), HMGCS2 (gene 3158); assay: LTEA_HepaRG_HMGCS2: Life Technologies and Expression Analysis (LTEA) Assay for 3-Hydroxy-3-Methylglutaryl-CoA Synthase 2 (HMGCS2) using HepaRG (AID 2283504)
# Outline: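 Expression of HMGCS2 in human HepaRG liver cells is measured by qRT-PCR 48 h after dosing (highest 100 uM, half-log series, 0.5% DMSO). Values come from bidirectional concentration-response fitting with DMSO as baseline.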
# [10] = read-out: HGF (gene 3082); assay: LTEA_HepaRG_HGF: Life Technologies and Expression Analysis (LTEA) Assay for Hepatocyte Growth Facto (HGF) using HepaRG (AID 2283505)
# Outline: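 Gain or loss of HGF mRNA in human HepaRG liver cells after 48 h chemical exposure; eight concentrations up to 100 uM with 0.5% DMSO vehicle, quantified by TaqMan qRT-PCR.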
# [11] = read-out: Insulin Like Growth Factor 1 (IGF1), IGF1 (gene 3479); assay: LTEA_HepaRG_IGF1: Life Technologies and Expression Analysis (LTEA) Assay for Insulin Like Growth Factor 1 (IGF1) using HepaRG (AID 2283506)
# Outline: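 HepaRG, plated 48 h, then switched to serum-free induction media; test chemical 8-pt half-log from 100 uM (0.5% DMSO), duplicate, 48 h. Lysis in RLT, TaqMan qRT-PCR, norm. ACTB/GAPDH/POLR2A. Bidirectional fit vs DMSO.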
# [12] = read-out: Intercellular Adhesion Molecule 1 (ICAM1), ICAM1 (gene 3383); assay: LTEA_HepaRG_ICAM1: Life Technologies and Expression Analysis (LTEA) Assay for Intercellular Adhesion Molecule 1 (ICAM1) using HepaRG (AID 2283507)
# Outline: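 Gain or loss of transcript in HepaRG hepatic cells is quantified by qRT-PCR after 48 h chemical exposure (up to 100 uM, half-log steps), with DMSO as baseline.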
# [13] = read-out: Insulin-like growth factor-binding protein 1 (IGFBP1), IGFBP1 (gene 3484); assay: LTEA_HepaRG_IGFBP1: Life Technologies and Expression Analysis (LTEA) Assay for Insulin-like growth factor-binding protein 1 (IGFBP1) using HepaRG (AID 2283508)
# Outline: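 mRNA induction or loss was quantified by qRT-PCR after 48 h chemical exposure of human HepaRG cells, with 0.5% DMSO as vehicle and baseline. Concentration-response over eight points up to 100 uM.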
# [14] = read-out: Interleukin 6 (IL6), IL6 (gene 3569); assay: LTEA_HepaRG_IL6: Life Technologies and Expression Analysis (LTEA) Assay for Interleukin 6 (IL6) using HepaRG (AID 2283509)
# Outline: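 HepaRG, ~100,000 cells/well, 48 h pre-culture; serum-free induction medium; cmpd 8-pt half-log from 100 uM, 0.5% DMSO, duplicate, 48 h. Lysis in RLT, TaqMan qRT-PCR; gain or loss vs DMSO.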
# [15] = read-out: Interleukin 6 Receptor (IL6R), IL6R (gene 3570); assay: LTEA_HepaRG_IL6R: Life Technologies and Expression Analysis (LTEA) Assay for Interleukin 6 Receptor (IL6R) using HepaRG (AID 2283510);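 on AC50: differentiated human HepaRG liver cells in serum-free induction medium; TaqMan qRT-PCR signal normalized to ACTB GAPDH and POLR2A housekeeping genes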
# Outline: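 Readout is IL6R transcript level by TaqMan qRT-PCR, normalized to three housekeeping genes and fitted bidirectionally against 0.5% DMSO controls. Human HepaRG cells received chemicals for 48 h in serum-free induction medium, highest concentration 100 uM.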
# [16] = read-out: Potassium channel subfamily K member 1 (KCNK1), KCNK1 (gene 3775); assay: LTEA_HepaRG_KCNK1: Life Technologies and Expression Analysis (LTEA) Assay for Potassium channel subfamily K member 1 (KCNK1) using HepaRG (AID 2283511)
# Outline: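 Gain or loss of KCNK1 mRNA is the read-out, quantified by qRT-PCR against three housekeeping genes after 48 h chemical treatment of human HepaRG liver cells. Concentrations ran from 100 uM downward in half-log steps, vehicle 0.5% DMSO.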
# [17] = read-out: Keratin 19 (KRT19), KRT19 (gene 3880); assay: LTEA_HepaRG_KRT19: Life Technologies and Expression Analysis (LTEA) Assay for Keratin 19 (KRT19) using HepaRG (AID 2283512)
# Outline: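 Gene-expression endpoint in the human liver line HepaRG after 48 h exposure to up to 100 uM test chemical with 0.5% DMSO vehicle; KRT19 mRNA by qRT-PCR, analyzed bidirectionally versus DMSO.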
# [18] = read-out: JUN Transcription Factor, JUN (gene 3725); assay: LTEA_HepaRG_JUN: Life Technologies and Expression Analysis (LTEA) Assay for JUN Transcription Factor using HepaRG (AID 2283513)
# Outline: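 Cells plated 48 h, medium switched to serum-free induction medium, then dosed 48 h (100 uM top, half-log dilutions, 0.5% DMSO). RNA isolated; JUN measured by qRT-PCR against three housekeeping genes; gain or loss fitted relative to DMSO.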
# [19] = read-out: Lipase C (LIPC), LIPC (gene 3990); assay: LTEA_HepaRG_LIPC: Life Technologies and Expression Analysis (LTEA) Assay for Lipase C (LIPC) using HepaRG (AID 2283514)
# Outline: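 Read-out is LIPC transcript level by TaqMan qRT-PCR, normalized to three housekeeping genes, after 48 h chemical treatment of human HepaRG liver cells. Curves span eight concentrations topping at 100 uM; activity in either direction scored relative to 0.5% DMSO.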
# [20] = read-out: Lipoprotein lipase (LPL), LPL (gene 4023); assay: LTEA_HepaRG_LPL: Life Technologies and Expression Analysis (LTEA) Assay for Lipoprotein lipase (LPL) using HepaRG (AID 2283515)
# Outline: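 Read-out is LPL transcript level by qRT-PCR, normalized to three housekeeping genes and fitted bidirectionally against the DMSO control. Human HepaRG cells received chemicals for 48 h at up to 100 uM.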
# Sequence of Hypoxia-inducible factor 1-alpha (Homo sapiens) (Q16665 whole entry, looked up): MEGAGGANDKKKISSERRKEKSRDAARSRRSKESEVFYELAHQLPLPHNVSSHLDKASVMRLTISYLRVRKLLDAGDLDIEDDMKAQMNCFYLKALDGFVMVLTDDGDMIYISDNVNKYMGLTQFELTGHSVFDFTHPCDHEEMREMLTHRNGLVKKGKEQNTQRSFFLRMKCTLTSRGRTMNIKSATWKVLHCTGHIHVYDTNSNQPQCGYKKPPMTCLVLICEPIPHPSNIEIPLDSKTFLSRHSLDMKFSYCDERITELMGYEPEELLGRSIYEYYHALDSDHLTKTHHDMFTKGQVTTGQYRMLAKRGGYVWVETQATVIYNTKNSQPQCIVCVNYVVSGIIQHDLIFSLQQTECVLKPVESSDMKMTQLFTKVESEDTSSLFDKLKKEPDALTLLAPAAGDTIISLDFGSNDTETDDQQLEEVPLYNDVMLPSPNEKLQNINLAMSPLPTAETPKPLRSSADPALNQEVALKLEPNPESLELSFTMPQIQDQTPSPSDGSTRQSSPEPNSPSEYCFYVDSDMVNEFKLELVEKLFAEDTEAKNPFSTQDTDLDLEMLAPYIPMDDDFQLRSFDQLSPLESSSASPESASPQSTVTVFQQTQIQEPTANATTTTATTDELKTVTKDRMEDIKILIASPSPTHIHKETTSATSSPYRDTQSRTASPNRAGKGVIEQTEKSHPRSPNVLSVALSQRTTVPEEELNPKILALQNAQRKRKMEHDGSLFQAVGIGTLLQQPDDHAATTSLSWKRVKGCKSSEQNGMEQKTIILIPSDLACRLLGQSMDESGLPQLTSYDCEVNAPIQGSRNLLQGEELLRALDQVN
compound,measurement,setting,value
Cc1ccc([N+](=O)[O-])cc1,AC50,[1],17.3 µM (active)
same,outcome,[2],inactive
same,outcome,[3],inactive
same,outcome,[4],inactive
same,outcome,[5],inactive
same,outcome,[6],inactive
same,outcome,[7],inactive
same,outcome,[8],inactive
same,outcome,[9],inactive
same,outcome,[10],inactive
same,AC50,[11],17.8 µM (active)
same,outcome,[12],inactive
same,outcome,[13],inactive
same,outcome,[14],inactive
same,outcome,[15],inactive
same,outcome,[16],inactive
same,outcome,[17],inactive
same,outcome,[18],inactive
same,outcome,[19],inactive
same,outcome,[20],inactive
Clc1ccccc1Cl,outcome,[1],inactive
same,outcome,[2],inactive
same,outcome,[3],inactive
same,outcome,[4],inactive
same,outcome,[5],inactive
same,outcome,[6],inactive
same,outcome,[7],inactive
same,outcome,[8],inactive
same,outcome,[9],inactive
same,outcome,[10],inactive
same,outcome,[11],inactive
same,outcome,[12],inactive
same,outcome,[14],inactive
same,outcome,[15],inactive
same,outcome,[16],inactive
same,outcome,[17],inactive
same,outcome,[19],inactive
same,outcome,[20],inactive
Cc1ccc(N)cc1,outcome,[1],inactive
same,outcome,[2],inactive
same,outcome,[3],inactive
same,outcome,[4],inactive
same,outcome,[5],inactive
same,outcome,[6],inactive
same,outcome,[7],inactive
same,outcome,[8],inactive
same,outcome,[9],inactive
same,outcome,[10],inactive
same,outcome,[11],inactive
same,outcome,[12],inactive
same,outcome,[13],inactive
same,outcome,[14],inactive
same,outcome,[15],inactive
same,outcome,[16],inactive
same,outcome,[17],inactive
same,outcome,[18],inactive
same,outcome,[19],inactive
same,outcome,[20],inactive
[Cl-].[Cl-].[Hg+2],outcome,[1],inactive
same,outcome,[2],inactive
same,outcome,[3],inactive
same,AC50,[4],24.1 µM (active)
same,outcome,[5],inactive
same,outcome,[6],inactive
same,outcome,[7],inactive
same,outcome,[8],inactive
same,outcome,[9],inactive
same,outcome,[10],inactive
same,outcome,[11],inactive
same,outcome,[12],inactive
same,outcome,[14],inactive
same,outcome,[15],inactive
same,outcome,[16],inactive
same,AC50,[17],29.3 µM (active)
same,outcome,[18],inactive
same,outcome,[19],inactive
same,outcome,[20],inactive
N#CC(Br)Br,outcome,[1],inactive
same,outcome,[2],inactive
same,outcome,[3],inactive
same,outcome,[4],inactive
same,outcome,[5],inactive
same,outcome,[6],inactive
same,outcome,[7],inactive
same,outcome,[8],inactive
same,outcome,[9],inactive
same,outcome,[10],inactive
same,outcome,[11],inactive
same,outcome,[12],inactive
same,outcome,[13],inactive
same,outcome,[14],inactive
same,outcome,[15],inactive
same,outcome,[16],inactive
same,outcome,[17],inactive
same,outcome,[19],inactive
same,outcome,[20],inactive
CNC(=O)Oc1cccc2c1OC(C)(C)C2,AC50,[1],9.92 µM (active)
same,outcome,[2],inactive
same,outcome,[3],inactive
same,outcome,[4],inactive
same,outcome,[5],inactive
same,outcome,[6],inactive
same,outcome,[7],inactive
same,outcome,[8],inactive
same,AC50,[9],38.8 µM (active)
same,outcome,[10],inactive
same,outcome,[11],inactive
same,outcome,[12],inactive
same,outcome,[14],inactive
same,outcome,[15],inactive
same,outcome,[16],inactive
same,outcome,[17],inactive
same,outcome,[19],inactive
same,outcome,[20],inactive
O=C(O)C1C2CCC(O2)C1C(=O)O (stereo not drawn),AC50,[1],71.5 µM (active)
same,AC50,[2],72.4 µM (active)
same,outcome,[3],inactive
same,outcome,[4],inactive
same,outcome,[5],inactive
same,outcome,[6],inactive
same,outcome,[7],inactive
same,AC50,[9],72.6 µM (active)
same,outcome,[10],inactive
same,AC50,[11],73.6 µM (active)
same,outcome,[12],inactive
same,AC50,[13],93.3 µM (active)
same,AC50,[14],16.5 µM (active)
same,AC50,[15],26.4 µM (active)
same,outcome,[16],inactive
same,AC50,[17],50 µM (active)
same,AC50,[18],24.7 µM (active)
same,AC50,[19],82.6 µM (active)
same,outcome,[20],inactive
